Rows were chosen to be rich in hits. Some 1.6% of all compounds tested hit in one or more screens of this group.
KCNQ2 block = inhibitors of rat KCNQ2 potassium channel; B-score at 10 µM; CHO-K1 KCNQ2, FluxOR thallium flux, 20 min; active compounds read low; AID 2156; 1.1% of 310,000 active;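 active = fluorescence ratio B-score at most minus 3 library SDs, with starting brightness B-score within 2 library SDs, cut at about -5.5 in these data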
KCNQ2 enhance = potentiators of rat KCNQ2 potassium channel. O88943. CHO-K1 KCNQ2, FluxOR thallium flux fluorescence; active compounds read high. B-score at 10 µM. 0.54% of 310,000 active. AID 2239;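 active = fluorescence ratio B-score at least 3 SD of library B-scores, with initial fluorescence B-score within 3 of them, cut at about 5.3 in these data; same plate scores as AID 2156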;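 note: B-score of peak minus minimum over baseline fluorescence ratio after K+ and Tl+ stimulus; positive B-score means potentiation of KCNQ2 with more thallium influx and brighter signal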
Each line names hits and unclear results; the compound was inactive in the other large screens.

COc1ccccc1/C=N/NC(=O)c1cc2c(ccc3ccccc32)o1	KCNQ2 block -6.4
CC(=O)Nc1ccc(NC(=O)C(C)OC(=O)CCc2c[nH]c3ccccc23)cc1 (centres undefined)	none
COc1ccc(S(=O)(=O)N2CCN(C)CC2)cc1NC(=O)c1ccccc1	none (no result: KCNQ2 enhance)
C=CCn1c(SCC(=O)Nc2nncs2)nnc1-c1ccco1	none (no result: KCNQ2 enhance)
COc1cccc(NC(=O)NC2(C(=O)N3CCN(C)CC3)CCCCC2)c1	none
COc1ccc(-c2nc3cccc(C)n3c2NCc2ccco2)cc1OC	KCNQ2 block -6.01
CCCc1cc(=O)oc2cc(C)cc(OCC(=O)Nc3cccnc3)c12	none
C/C(=N/Nc1ccccc1[N+](=O)[O-])c1ccc(C)c([N+](=O)[O-])c1	none
Cc1cccc(NC(=O)COc2coc(CN3CCc4ccccc4C3)cc2=O)c1	none
COc1ccc(NC(=O)N/C=C/c2ccco2)cc1	none
C=C(C)C1CCC(C)=C1COC(=O)Nc1ccccc1 (centres undefined)	KCNQ2 block -5.89
CC(C)(C)n1nnnc1C(c1cccs1)N(Cc1cccnc1)Cc1ccccc1Cl (centres undefined)	KCNQ2 block -6.18
COCCC(=O)N1CCCC(C(=O)c2ccc(C(F)(F)F)cc2)C1 (centres undefined)	KCNQ2 enhance 6.77
Cc1ccccc1-c1cnn(-c2cccc([N+](=O)[O-])c2)c1N	none
COc1ccccc1OCc1nnc(SCC(=O)N2CCCCC2)o1	none
COc1cccc(OC)c1C(=O)Nc1ccc2c(c1)N(S(=O)(=O)c1cccs1)CCC2	none
O=C(NCCNC(=O)c1ccccn1)c1ccccc1	none
Cc1ccc(S(=O)(=O)NCc2csc(-c3cccs3)n2)cc1	none (no result: KCNQ2 enhance)
CCCc1cc(-c2[nH]ncc2-c2ccc3c(c2)OCCCO3)c(O)cc1O	KCNQ2 block -8.5
O=C(/C=C/c1ccc(F)cc1)Nc1cc(S(=O)(=O)N2CCOCC2)ccc1N1CCCC1	none (no result: KCNQ2 enhance)
CC(C)C[C@H](NC(=O)N1CCn2c1nc1ccccc12)C(=O)N[C@@H](C(=O)O)c1ccccc1	none (no result: KCNQ2 enhance)
Cc1ccc(C(=O)Nc2cc(C(F)(F)F)ccc2N2CCCCC2)cc1[N+](=O)[O-]	KCNQ2 block -7.2
COc1ccc(-n2c(COc3ccc4ccccc4c3)nnc2SCC(=O)NCc2ccco2)cc1	none
O=S(=O)(c1cccc(C(F)(F)F)c1)N1CCC(c2cc(-c3cccc4ccccc34)n[nH]2)CC1	KCNQ2 block -6.1
COc1ccc(C2NC3=C(CCC3)C3(C#N)C4(N=C(N)C23C#N)OCCO4)cc1 (centres undefined)	none (no result: KCNQ2 enhance)
CCc1ccccc1NC(=S)N1CCCCCC1	none (no result: KCNQ2 enhance)
O=S(=O)(c1ccc(Cl)cc1)N1CCN=C1SCc1cccc(Cl)c1	none (no result: KCNQ2 enhance)
O=C(Nc1ccccc1F)c1cc(-c2ccco2)nc2ccccc12	none
CC(C)Sc1nc(N2CCOCC2)c2c(c1C#N)CC(C)(C)SC2	KCNQ2 block -6.2
CCCC[C@@H]1C[C@H]1[C@@H](NC(=O)c1cccs1)c1ccc(Cl)cc1	KCNQ2 block -8
Cc1ccc(SCc2nc(N)nc(Nc3ccccc3C)n2)cc1C	KCNQ2 enhance 6.73
O=C(NC(=S)Nc1cccc(NC(=S)NC(=O)c2ccco2)n1)c1ccco1	none (no result: KCNQ2 enhance)
COc1ccc(C)cc1Nc1n[n+](-c2ccccc2)c(-c2c(Cl)cccc2Cl)s1	KCNQ2 block -6.47
CCOC(=O)CN1C(=O)NC2(CCCc3ccccc32)C1=O (centres undefined)	none
O=[N+]([O-])c1cc2cccnc2c2ncccc12	none (no result: KCNQ2 enhance)
CCN(CC)C(=O)c1cc2c(=O)n3ccccc3nc2s1	none
CCOC(=O)C(CCCCOc1cccc(CC)c1)C(=O)OCC	KCNQ2 block -5.6
COc1ccc(Oc2ccc(C(F)(F)F)cc2NC(=O)c2ccc(C)cc2)cc1	KCNQ2 block -5.6
Cc1nc2ccc(Br)cc2c(-c2ccccc2)c1C(=O)O	none (no result: KCNQ2 enhance)
Cc1oc(-c2ccccc2Cl)nc1CS(=O)CC(=O)NCc1ccc2c(c1)OCO2 (centres undefined)	none
C/C(=N\NC(=O)c1nnn(-c2nonc2N)c1CN1CCCCC1)c1ccccc1O	none (no result: KCNQ2 enhance)
S=c1nc[nH]c2c1sc1nc(-c3ccccc3)c3c(c12)CCCC3	KCNQ2 enhance 16
CCOc1ccccc1NC(=O)CCCNC(=O)Cn1cnc2sc(C)c(C)c2c1=O	none
CC(=O)c1cccc(NC(=O)c2ccc(N(Cc3ccccc3)S(C)(=O)=O)cc2)c1	none
CCCCC1(Cc2ccc([N+](=O)[O-])cc2)C(=O)N(c2ccccc2)N(c2ccccc2)C1=O	KCNQ2 block -6
C=CCOc1ccccc1CN1CCC(Oc2cc(C(=O)NC3CC3)ccc2OC)CC1	none (no result: KCNQ2 enhance)
COc1cc(-c2cc(C(=O)Nc3nc4ccccc4s3)c3ccccc3n2)cc(OC)c1OC	none (no result: KCNQ2 enhance)
O=C(c1ccncc1)N(c1ccc2oc3c(c2c1)CCCC3)S(=O)(=O)c1cccc([N+](=O)[O-])c1	none (no result: KCNQ2 enhance)
O=C(COc1ccc(F)cc1)NCCCn1ccnc1	none (no result: KCNQ2 enhance)
NNC(=O)CN1C(=O)Nc2ccc(Cl)cc2C1c1ccccc1 (centres undefined)	none
COc1ccc(S(=O)(=O)N2CCCC2)cc1C(C)C	KCNQ2 block -6.9
CC(C)(C)NC(=O)CSc1nnc(-c2ccncc2)n1Cc1ccccc1	none
O=C(NC(=S)NCc1ccco1)c1ccccc1[N+](=O)[O-]	none
CCCOc1ccc(C(=O)CCNC(Cc2c[nH]c3ccccc23)C(=O)O)cc1 (centres undefined)	KCNQ2 block -6
O=C(/C=C/c1ccc([N+](=O)[O-])cc1)c1ccco1	KCNQ2 block -7.3
COc1ccccc1N(Cc1ccccc1)S(=O)(=O)c1cccc(C(=O)Nc2ccc(C)cn2)c1	KCNQ2 block -7.1
Cc1ccc(C)c(NC(=O)COc2cccc3c2CCN(Cc2ccccc2C)C3=O)c1	none (no result: KCNQ2 enhance)
COc1ccc(/C=C/C(=O)c2ccccc2)cc1COc1ccccc1F	KCNQ2 block -7.58
CCN1CCc2nc3sc(C(=O)N4CCc5ccccc5C4)c(N)c3cc2C1	none (no result: KCNQ2 enhance)
O=C(COc1ccc2c(c1)OCO2)Nc1ccccc1F	none (no result: KCNQ2 enhance)
O=C(NCc1ccccn1)c1ccc(CNS(=O)(=O)c2ccc(F)cc2)cc1	none
COc1ccc(CNS(=O)(=O)NCc2ccc(C)cc2)cc1	none (no result: KCNQ2 enhance)
O=C(c1ccccc1)N(Cc1ccccc1)Cc1ccccc1	KCNQ2 block -6.32
Cn1c(SCC(=O)Nc2ccc(Cl)cc2F)nnc1-c1ccco1	KCNQ2 block -5.79
Cc1ccc(C(=O)CCS(=O)(=O)c2ccc(Br)cc2)cc1	none (no result: KCNQ2 enhance)
O=C(Nc1cccnc1Oc1ccc(Cl)cc1)c1cccc2ccccc12	KCNQ2 block -6
Cc1ccc(COc2cccc3c2CCN(Cc2ccc(F)cc2)C3=O)cc1	none (no result: KCNQ2 enhance)
O=C(NCCN1CCCC1)c1ccc2c(=O)n(CCc3ccccc3)c(=O)[nH]c2c1	KCNQ2 block -6
COc1ccc(NS(=O)(=O)c2cccc(C(=O)N(C)Cc3ccc(SC)cc3)c2)cc1	none (no result: KCNQ2 enhance)
Cc1ccccc1NC(=O)c1ccc(Cn2cc([N+](=O)[O-])cn2)o1	none
COc1ccc(CCC(=O)NCC23CC4CC(CC(C4)C2)C3)cc1	none (no result: KCNQ2 enhance)
COc1ccc(-c2[nH]ncc2/C=N/NC(=O)c2ccncc2)c(OC)c1	none
Cc1nc2ccccc2c(=O)n1/N=C/c1ccco1	none (no result: KCNQ2 enhance)
Cn1c(-[n+]2c(-c3ccccc3)cc(-c3ccccc3)cc2-c2ccccc2)nc2c([N+](=O)[O-])cccc21	none (no result: KCNQ2 enhance)
Cc1cc(Nc2ccccc2)n(-c2cccc(Cl)c2)n1	KCNQ2 block -6

Source: PubChem BioAssay (Johns Hopkins Ion Channel Center)
